The nature of this test: S6 kinase pathway phospho-S6 level changes – cell-based, A549, cytoblot, luminescence, serum-stimulated, primary screen (AID 1158).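 Note: serum-stimulated A549 lung adenocarcinoma cells; signal is phosphorylated S6 detected by cytoblot immunostaining with HRP secondary.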 The settings on record: 5 h, higher = more signal.
With `COC(=O)CC=C[C@@H](C)[C@@H](C=NOC(C)CN1CCCCc2nc(C)c(C)cc21)OC` (some centres undefined), the z-score is -0.637. For `CCOC(=O)[C@H](CC(C)C)NC(=O)CCC1CC(OC(=O)NCc2ccc3c(c2)OCO3)CC2(CCCC(COC(=O)NCCc3ccc(Cl)cc3)O2)O1` (some centres undefined), the z-score is -0.793. The value for `CC(CCN1CCc2nc(-c3ccccc3)c(-c3ccccc3)cc2C1)=NO[C@H](C)c1cn([C@H](CO)Cc2ccccc2)nn1` was -0.746; that for `CC(CCC(=O)OC[C@H]1O[C@H](C#Cc2ccccc2)C=C[C@@H]1Oc1ccc(C)cc1)=NO[C@H](C)c1cn([C@@H]2COC[C@H]2O)nn1` was 1.2.

On to `CC(CCN1CCc2nc(-c3ccccc3)c(-c3ccccc3)cc2C1)=NOC(C)CN1CCCc2nc(C)c(C)cc21` (centres undefined), for which the z-score is -0.56. The value for `CCC1=NOC(CCC2CC(OC(=O)NCc3cccc4c3OCO4)CC3(CCCC(COC(=O)NCCc4ccc(Cl)cc4)O3)O2)C1` (centres undefined) was -0.695; that for `CCOC(=O)CCN1C(=O)[C@H]2[C@@H]3C(=CC[C@H]2C1=O)C(=O)[C@H]1O[C@H]1[C@H]3O` was 0.642. The value for `CON=C(C)CCC(=O)OC[C@H]1O[C@H](C#Cc2ccccc2)C=C[C@@H]1Oc1ccc(C)cc1` was -0.57; that for `Cc1cc2c(nc1C)CCCCN2CC(O)CN1CCCc2nc(-c3ccc(Br)cc3)ccc21` (centres undefined) was 0.75; that for `COC(=O)[C@H](C)NC(=O)CCC1CC(OC(=O)NCc2cccc3ccccc23)CC2(CCCC(COC(=O)NCCc3ccccc3OC)O2)O1` (some centres undefined) was -0.353. As for `CC#CCOCCC=C1c2ccccc2[C@@H](OC)[C@@H]1C`, the z-score was -0.161. As for `CCO[C@H](c1cc(OC)cc([N+](=O)[O-])c1OC)[C@H](C)[C@@H](OC)[C@H](C)C=CCC(=O)OC`, the figure is -0.421; as for `O=C1[C@H]2[C@H]3[C@H](O)[C@H](O)CC(=NOC[C@@H](O)COCc4ccco4)[C@@H]3CC[C@H]2C(=O)N1c1cccc(Oc2ccccc2)c1`, -0.664; as for `COC(=O)[C@@H]1CC[C@H](C)[C@@H](c2ccc(Br)cc2)N1C[C@@H](O)CN=[N+]=[N-]`, 1.84.

Turning to `CCOC(=O)[C@H](Cc1ccccc1)NC(=O)CCC1CC(OC(=O)NCc2cccc3ccccc23)CC2(CCCC(COC(=O)NCC3CCCCC3)O2)O1` (some centres undefined), the z-score is -0.154.

Turning to `C#CCCCON=C1[C@H]2CCn3c(=O)n([C@@H](CC)c4ccccc4)c(=O)n3[C@H]2[C@H](O)[C@@H]2O[C@H]12`, the z-score was found to be 1.09. Molecule `C[C@@H]1C=CCC(=O)OC[C@H](C)C(=O)N[C@@H](Cc2ccccc2)C(=O)OC1` returned a z-score of 0.826. As for `Cc1ccc2[nH]c3nc(CCCn4ccnc4-c4ccccc4)nnc3c2c1`, the figure is -0.903; as for `CC(CCN1CCc2nc(-c3ccccc3)c(-c3ccccc3)cc2C1)=NO[C@@H](C)c1cc(-c2c(C)cc(C)cc2C)no1`, 0.831; as for `O=C1[C@H]2CCn3c(=O)n(Cc4cc5c(cc4Cl)OCO5)c(=O)n3[C@H]2[C@H](O)[C@@H]2O[C@H]12`, 0.489.

With `CCCNC(=O)OC[C@H]1O[C@H](CCON=C[C@@H](NS(=O)(=O)c2ccc(C)cc2)[C@H](C)C=CCC(=O)OC)C=C[C@@H]1Oc1ccc(OC)cc1`, the z-score is -0.81. For the molecule `CCN1C(=O)[C@H]2[C@H]3[C@H](O)[C@H](O)CC(=NOCC[C@@H]4C=C[C@H](OC(C)=O)[C@@H](COC(C)=O)O4)[C@@H]3CC[C@H]2C1=O`, the z-score is -0.401. As for `COc1ccc(O[C@H]2C=C[C@@H](c3ccccc3)O[C@@H]2COC(=O)CCC(C)=NOC[C@@H](O)COCc2ccco2)cc1`, the figure is 1.18; as for `CC(C)[C@@H](OCc1ccccc1)[C@H](C)C=NOC[C@@H](O)[C@H]1O[C@@H]2OC(C)(C)O[C@@H]2[C@H]1O`, -0.898.

As to `O=C1C2=CC[C@H]3C(=O)N(Cc4ccccc4)C(=O)[C@H]3[C@H]2[C@H](O)[C@@H]2O[C@H]12`, the z-score is -0.451. Regarding `COC(=O)[C@H](C)NC(=O)CCC1CC(OC(=O)NCc2ccc3c(c2)OCO3)CC2(CCCC(COC(=O)NCc3ccccc3)O2)O1` (some centres undefined), the z-score is 0.307.

Turning to `CC(C)CON=C1C[C@@H](O)[C@@H](O)[C@@H]2[C@@H]3C(=O)N(Cc4ccccc4)C(=O)[C@@H]3CC[C@H]12`, the z-score is 0.0105. As for `O=C1[C@H]2[C@H]3[C@H](O)[C@H](O)CC(=NO[C@@H]4O[C@H](CO)[C@@H](O)[C@H](O)[C@H]4O)[C@H]3CC[C@H]2C(=O)N1c1ccc(F)cc1F`, the figure is -0.56; as for `CC(=O)OC[C@H]1O[C@@H](ON=C2[C@H]3CCn4c(=O)n(-c5ccccc5)c(=O)n4[C@H]3[C@H](O)[C@@H]3O[C@H]23)[C@H](OC(C)=O)[C@@H](OC(C)=O)[C@@H]1OC(C)=O`, -0.862.

(Values after PubChem BioAssay.)
